Data reported in PubChem BioAssay.
Unmarked numbers belong to inactive results. The source made the active and inactive calls.

What follows are compounds tested against Luciferin 4-monooxygenase (Photinus pyralis) (UniProt P08659) (assay: firefly luciferase enzyme inhibitors, primary screen, biochemical, luminescence, purified enzyme, 2006 set (AID 1141;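 note: cell-free assay with purified firefly luciferase at 100 ng per well in PBS; test concentration not given here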)). Conditions: SteadyGlo luminescence, 30 min, higher = more signal, called active from +8 up or from −8 down.
Chain of Luciferin 4-monooxygenase (Photinus pyralis) (P08659 whole entry, looked up): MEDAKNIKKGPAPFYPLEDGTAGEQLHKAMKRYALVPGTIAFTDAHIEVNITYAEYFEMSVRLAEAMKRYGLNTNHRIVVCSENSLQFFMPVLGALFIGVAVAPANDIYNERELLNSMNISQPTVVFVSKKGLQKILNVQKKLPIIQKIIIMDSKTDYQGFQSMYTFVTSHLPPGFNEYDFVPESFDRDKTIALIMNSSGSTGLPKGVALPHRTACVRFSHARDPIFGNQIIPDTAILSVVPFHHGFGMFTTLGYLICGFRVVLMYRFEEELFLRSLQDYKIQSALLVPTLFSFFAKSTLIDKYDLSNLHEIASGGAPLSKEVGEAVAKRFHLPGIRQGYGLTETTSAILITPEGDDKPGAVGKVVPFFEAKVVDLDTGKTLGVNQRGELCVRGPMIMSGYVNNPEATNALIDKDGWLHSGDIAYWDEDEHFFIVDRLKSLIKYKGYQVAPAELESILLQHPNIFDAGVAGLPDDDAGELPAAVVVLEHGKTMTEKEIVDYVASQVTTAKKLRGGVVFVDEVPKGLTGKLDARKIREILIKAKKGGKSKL

SMILES	z-score
C=CCNC(=O)[C@H]1[C@@H]2C(=O)O[C@@H](c3ccccc3)[C@@H](c3ccccc3)N2[C@@H](c2ccc(OCCO)cc2)[C@]12C(=O)N(C(=O)OCCOC)c1ccc(C#CCNC(N)=O)cc12	-0.0331
COC(=O)[C@@]1(Cc2ccc(OC)cc2)[C@@H]2[C@@H](CC(=O)[C@H]2CC(=O)C(=O)N(C)C)CN1C(=O)c1ccccc1	-0.273
CC(C)N1C(=O)[C@@]2(Cc3ccccc31)c1ccccc1C(=O)N(Cc1ccccc1C(F)(F)F)[C@H]2c1ccc(CO)cc1	-0.301
COc1ccc(C#Cc2ccc3c(c2)[C@]2(C(=O)N3)[C@H](c3ccccc3OCCO)N3[C@H](c4ccccc4)[C@H](c4ccccc4)OC(=O)[C@H]3[C@@H]2C(=O)NC[C@H](O)c2ccccc2)cc1	0.412
O=C1O[C@H](c2ccccc2)[C@H](c2ccccc2)N2[C@H]1[C@@H](C(=O)O)[C@]1(C(=O)Nc3ccccc31)[C@H]2c1ccc(OCCO)cc1	-1.01
Cc1ccc(S[C@]2(C(=O)NCCN3CCOCC3)CC(=O)N(C(C)C)[C@@H]2c2ccc(CO)cc2I)cc1	-1.3
COc1ccc([Si](C)(C)[C@H]2[C@H](CC(=O)N(CCO)Cc3ccccc3)O[C@@]3(C(=O)N(c4ccccc4)c4ccccc43)[C@@H]2C)cc1	-0.429
CN1C(=O)C2C=CC(C(O)c3ccc(I)cc3)N(N(c3ccccc3)c3ccccc3)C2C1=O (stereo not given)	0.899
C=CCC(OC(C)=O)[C@@H]1[C@@H](N(Cc2ccc(-c3ccccc3)cc2)C(=O)Cc2ccc(OC)cc2)c2cc(OCCCO)ccc2N1C(=O)Cc1ccc(OC)cc1 (stereo not given in full)	0.355
Cc1ccc(S[C@]2(C(=O)NC(C)C)CC(=O)N(Cc3ccccc3)[C@@H]2c2ccc(CO)cc2)cc1	0.262
C=CCNC(=O)[C@H]1[C@@H]2C(=O)O[C@@H](c3ccccc3)[C@@H](c3ccccc3)N2[C@@H](c2ccc(OCCO)cc2)[C@]12C(=O)N(C(=O)OCCOC)c1ccc(C#CCC(C(=O)OC)C(=O)OC)cc12	-0.515
CCCCCN1CC=CC23O[C@@H]4/C=C\CCCOC(=O)C4[C@H]2C(=O)N(CCO)[C@@H]3C1=O (stereo not given in full)	-2.06
CN1C2C=C(c3ccc(CO)cc3)C(C3C(=O)N(C(N)=O)C(=O)C32)C1C1CC1 (stereo not given)	-0.0168
Cc1ccc(S(=O)(=O)N2[C@@H](c3ccccc3)C(C(=O)O)=C[C@H]2C(C)(C)C)cc1	1.19
C=C(C(=O)CC[C@@H](OC(=O)c1ccccc1-c1ccccc1C(=O)O)c1ccc(CO)o1)C(C)C	-3.22
COC(=O)[C@@]1(Cc2ccc(F)cc2)[C@@H]2C(=CC(=O)[C@H]2CC(=O)C(=O)N2CCCC2)CN1C(=O)c1ccccc1	-8.12 (active)
COC(=O)C(CC#Cc1ccc2c(c1)[C@]1(C(=O)N2)[C@H](C(=O)N2CCCCCCC2)[C@H]2C(=O)O[C@H](c3ccccc3)[C@H](c3ccccc3)N2[C@@H]1c1ccc(OCCO)cc1)C(=O)OC	0.035
C=CC[C@H](OC(=O)Nc1ccc(SC)cc1)c1ccc(O)c(F)c1	-1.83
Cc1cccc([C@H]2C[C@H]3C(Br)=C[C@@]2(CO)C(=O)[C@]32CO2)c1	0.75
C=C(CCCC)C(=O)CC[C@H](OC(=O)c1ccccc1-c1ccccc1C(=O)O)c1cccc(OCCO)c1	-0.755
